Source: PubChem BioAssay
NS1 function inh: inhibitors of influenza NS1 protein function; Potency, µM (titrated, usually from 46.1 µM), without a hit: at the top dose activity, positive = more growth; hit rate 0.4% among 270,000; further: potency means the concentration at half of the fitted maximal effect; actives are rising curves; nearly all actives have a fitted effect of over 50% in size
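OD600 was taken as the measure of yeast growth restored by compound in an NS1-expressing S. cerevisiae strain. Cells had been washed out of glucose medium and diluted 1:100 into galactose -URA medium, pH 6.0.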
CHX counter: counter-screen hit for Shiga toxin inhibitors, cycloheximide | AID 2314 | cell reporter, cycloheximide protein synthesis inhibition counterscreen | max response, % | hit rate 12% among 300,000; in the data active means max response mostly above about 13%, no sharp cut-off; inactive means mostly below about 14%; further: read at 38.3 µM for the half of the compounds with a filed dose; 0% is about no effect
Shiga toxin inh: Shiga toxin inhibition. Vero cells, Shiga toxin protein synthesis inhibition reporter. inhibition, % at 38.7 µM. hit rate 9.2% among 290,000. AID 2315; in the data active means inhibition mostly above about 28%, no sharp cut-off; inactive means mostly below about 43%; further: 0% is about no effect
SARS PLpro yeast: SARS-CoV PLP inhibition in yeast | S. cerevisiae expressing SARS-CoV PLpro, growth rescue | hit rate 0.19% among 330,000 | Potency, µM (highest dose often 32.9 µM), for the others: at the highest dose activity, positive = growth rescue, actives largely listed as activators | AID 485353; further: potency means the concentration at half of the fitted maximal effect; 0% is about no effect; nearly all actives have a fitted effect of over 55% in size
Starred values were filed as active, the others as inactive; u = inconclusive; x = not tested or not shown; + = active, no number; ! = not active in a repeat. Most compounds without a hit are left out; they make up all but 12% or so of the library. Unless noted, the call rests on the fitted dose curve.

SMILES	NS1 function inh	CHX counter	Shiga toxin inh	SARS PLpro yeast
COCCn1c(SCC(=O)Nc2ccc3c(c2)OCCO3)nc2c(c1=O)SC(C)C2 (configuration not stated)	8%	23*	30*	12%
COc1ccc(CCN2CC(C(=O)N3CCC(O)(c4ccccc4)CC3)CCC2=O)cc1 (configuration not stated)	10%	-1	-27	2%
CC(C)n1c(NCCO)nc2ccccc21	-3%	-5	-11	0%
NC(=O)c1ccc(NC(=O)CCc2nc3ccccc3s2)cc1	6%	12*	17	3%
O=C(CNS(=O)(=O)c1ccc2ccccc2c1)NCCc1ccccn1	0%	-4	12	-1%
O=C(COCc1nc2ccccc2c(=O)[nH]1)NC1CCCC1	-2%	-3	7	13%
COc1ccc2[nH]c3c(c2c1)CCn1c-3nc2sc(C(=O)Nc3ccccc3)c(C)c2c1=O	12%	-2	10	2%
CCN(CC)c1ccc(/C=N/Nc2ccc(C)cc2)c(O)c1	13%	10	24	u
O=C(N/N=C/c1ccccn1)c1ccc([N+](=O)[O-])cc1	x	36*	100*	3%
O=C(CN1CCC(C(=O)c2cccc(Cl)c2)CC1)Nc1ccc(C(=O)O)cc1	2%	1	35	0%
Cc1noc(C)c1S(=O)(=O)Nc1ccc2c(c1)C(=O)N([C@H](C)CO)C[C@H](C)[C@@H](CN(C)C(=O)Nc1ccccc1)O2	x	x	x	2%
CN(C)S(=O)(=O)c1cccc(NC(=S)NNC(=O)c2cc3ccccc3cc2O)c1	x	x	x	4.5µM*
COc1ccc(C(=O)C[n+]2cccc(Br)c2)cc1	-1%	9.7*	33	1%
CCOc1ccc(Oc2ccc(C(F)(F)F)cc2N)cc1	-5%	16*	44	1%
O=C(NCC(c1cccs1)N1CCOCC1)c1cc2ccccc2oc1=O (configuration not stated)	x	x	x	-1%
O=C1NC(=O)/C(=C\c2ccc(Br)o2)S1	-94%	23*	20*	-11%
Cc1cccc(N=Nc2c(C)c(C#N)c(O)[nH]c2=O)c1	-1%	14*	8	-1%
COc1ccccc1-c1cc(C(=O)NCc2ccc(F)cc2)no1	-31%	1	35	-30%
O=C1CC(N2CCN(Cc3ccccc3)CC2)C(=O)N1c1ccc2c(c1)OCCO2 (configuration not stated)	-4%	21*	43*	-3%
Cc1ccc(C(=O)CCNc2ccccc2)o1	-48%	27*	76*	x
CN(C)CCNS(=O)(=O)N(C)C	0%	x	x	x
C/C(=N\NC(=O)c1cc(-c2cccc([N+](=O)[O-])c2)n[nH]1)c1ccccc1O	9%	-7	-15	17%
O=C1c2ccccc2C(=O)N1CCn1c(=O)oc2ccccc21	-2%	31*	41*	0%
O=C(Nc1ccccc1-c1ccccc1)C1CCC1	-1%	26*	53	0%
COc1ccc(OC)c(NC(=O)Cc2coc3ccc(C)cc23)c1	-96%	-1	13	-9%
SMILES	NS1 function inh	CHX counter	Shiga toxin inh	SARS PLpro yeast
COCCCn1c(SCC(=O)OC2CCCCC2)nnc1-c1ccco1	-4%	17*	19	-7%
CN(C)S(=O)(=O)c1cccc(C(=O)Nc2ccccc2[N+](=O)[O-])c1	4%	18*	51*	4%
OCCCN=C1CCCCC1	3%	x	x	x
O=C(Nc1ccc2c(c1)OCCO2)C1CCN(S(=O)(=O)c2cccc3nsnc23)CC1	-1%	-1	9	-2%
Cc1nc(SCC(=O)Nc2nc3ccccc3s2)n[nH]1	6%	54*	69*	-1%
Cc1c(NS(=O)(=O)c2ccc3c(c2)Cc2ccccc2-3)c(=O)n(-c2ccccc2)n1C	1%	-2	-16	0%
O=C(c1cc2ccccc2oc1=O)N(Cc1cccs1)C1CCS(=O)(=O)C1 (configuration not stated)	-7%	47*	144*	1%
Cc1ccc(Nc2nc(/N=C/N(C)C)n[nH]2)cc1C	x	51*	86*	3%
CCOC(=O)C1=C(C)NC2=C(C(=O)OC2)C1c1ccccc1 (configuration not stated)	-3%	-3	26	-1%
COc1ccc(CN2C(=NC(=O)CCc3ccccc3)SC3CS(=O)(=O)CC32)cc1 (configuration not stated)	-4%	-11	-2	-1%
Cc1c(S(=O)(=O)N2CCCC(C(=O)O)C2)cnn1C (configuration not stated)	x	3	22	4%
CCOc1ccc(C(=O)n2cc(C(=O)OC)c3ccccc32)cc1	-2%	-3	16	-8%
c1ccc(-c2nnc(-c3ccccc3)o2)cc1	-22%	31*	85*	0%
Cc1nn(-c2ccccc2)cc1/C=N/NC(N)=S	-1%	13	40*	2%
Cc1cc(C)cc(OCCNS(=O)(=O)c2cccs2)c1	x	4	-5	-8%
CCC(=O)Nc1ccc(NC(=O)CSc2nnnn2Cc2ccccc2)cc1C	20%	-1	-8	-5%
CCC1CN(C(=O)N2CCC(C(=O)Nc3ccccc3F)CC2)c2ccccc2O1 (configuration not stated)	-22%	-9	-11	1%
Cn1cc(-c2nnnn2-c2cccc(C(F)(F)F)c2)c(C(F)(F)F)n1	-3%	-3	16	-11%
Cc1cc2nc(SCC(=O)N(C)C)c3c(c2cc1C)CCCC3	17%	24	35	-8%
CCc1nnc(NC(=O)COC(=O)c2cc(OC)cc(OC)c2)s1	x	x	x	-11%
O=C(COc1ccc([N+](=O)[O-])cc1)NNC(=O)Nc1cccc(F)c1	-71%	3	14	-7%
CC(C)(C)c1ccc(C(=O)NNC(=O)C(=O)N2CCCCC2)cc1	-10%	17*	39*	1%
NNC(=O)c1ccc(Cn2cccn2)o1	1%	20	52*	-1%
Cc1ccc(S(=O)(=O)NC(=O)Nc2ccc(N(C)C)cc2)cc1	-12%	55*	54*	-10%
c1ccc(N2CCN(c3ccccc3)C2c2cccs2)cc1	1%	30*	94*	-9%
SMILES	NS1 function inh	CHX counter	Shiga toxin inh	SARS PLpro yeast
O=C(C[n+]1ccc(Cc2ccccc2)cc1)Nc1ccccc1	x	25	39*	6%
COC(=O)Cn1c(=O)c2c(nc3n2CCCN3Cc2ccccc2)n(C)c1=O	-4%	-3	-22	-2%
[O-]/C(=C(\C(=S)Nc1ccc(Cl)cc1)[n+]1ccccc1)c1ccc(OC(F)F)cc1	x	11	12	2%
Cc1cc(NC(=O)c2cccnc2)ccc1NC(=O)c1cc2ccccc2o1	-2%	2	-4	2%
CCOc1ccc(S(=O)(=O)NCc2cccs2)cc1C(C)C	x	x	x	-1%
O=C(NCc1ccccc1)c1cc(-c2cccs2)on1	-23%	43*	77*	-6%
CCOC(=O)CC(=O)Nc1ccc(C(=O)OCC)cc1	-27%	15	21	-7%
COc1ccc(C(=O)NC2CCSc3ccccc32)cc1 (configuration not stated)	-6%	19*	35*	6%
Cc1c(C(=O)N2CCCCC2)sc(NC(=O)C2CC2)c1C#N	1%	3	2	-2%
COC(=O)N/N=C\c1cc(Br)ccc1OCc1ccccc1	10%	20	-3	-34%
Cc1cccc(NC(=S)NCCc2ccccc2)n1	-5%	6	21	0%
COc1ccc(CCCC(=O)Nc2ccccc2F)cc1	-6%	21*	109*	6%
C=CCOc1ccc(/C=N\NC(N)=S)cc1	-8%	-1	13	1%
